Records with an inconclusive call do not appear. Values without a mark were called inactive. Calls follow the shape of the dose curve; as a rule, active = well fitted activation curve with a large enough effect in the signal ratio in the repeat runs (not every such curve was filed as active); inconclusive = weak or mixed curves; inactive = flat fitted curve, though single readings scatter; the % refers to the signal ratio.
assay: qHTS assay to identify small molecule agonists of the TGF-beta/Smad signaling pathway (AID 1346859); settings: SBE-bla HEK293T, TGF-beta/Smad beta-lactamase reporter, 5 h; series mostly up to 76.8 µM; activation: at the top concentration
Excerpt: U.S. Tox21 Program National Center for Advancing Translational Sciences [NCATS] NIH Chemical Genomics Center [NCGC] U.S. Environmental Protection Agency [EPA] National Institutes of Environmental Health Sciences [NIEHS] National Toxicology Program [NTP] U.S. Food and Drug Administration [FDA] Tox21 Assay Overview: Transforming growth factor beta (TGF-beta) superfamily consists of a large number of structurally related dimeric proteins that act as hormones or local mediators in regulating a wide range of biological functions. This superfamily includes TGF-betas themselves, the bone morphogenetic proteins (BMPs) and the activins. These ligands induce oligomerization of serine/threonine receptor kinases and phosphorylate the cytoplasmic signaling molecules of Smad protein family. CellSensor SBE-bla HEK 293T cell line (Life Technologies, Carlsbad, CA), responsive to TGF-beta was used to screen Tox21 10K compound library for identification of agonists/antagonists of the Smad signaling pathway. This cell line contains a beta-lactamase reporter gene under control of the Smad binding element (SBE) stably integrated into HEK 293T cells.
Tox21 Assay Protocol Summary: SBE-bla HEK 293T cells were dispensed at 4,000/well in 6 uL of assay medium into black wall/clear-bottom 1536-well plates using a Multidrop Combi (ThermoFisher Scientific, Waltham, MA) dispenser. After the assay plates were incubated at 37 C and 5% CO2 for an overnight, 23 nL of compounds dissolved in DMSO, positive controls or DMSO only was transferred to the assay plate by a Pintool station (Kalypsys, San Diego, CA). The assay plates were incubated at 37 C and 5% CO2 for 5 hr. One uL of LiveBLAzer B/G FRET substrate (Life Technologies) was added using a Flying Reagent Dispenser (Aurora Discovery, San Diego, CA) and the plates were incubated at room temperature for 2 hr. Fluorescence intensity (405 nm excitation, 460 nm and 530 nm emissions) was measured using an Envision plate reader (PerkinElmer, Shelton, CT).
% is scaled to controls: 0 for no effect and ±100 for the full control effect.

| Structure (SMILES) | activation |
| --- | --- |
| CC(O)C(CO)C(C)O (stereo not given) | 0.386% |
| C/C=C(\C)C=O | 2.37% |
| CC(=O)OC/C=C(/C)CCC=C(C)C | 2.91% |
| CCO[Si](CC(C)C)(OCC)OCC | -0.2% |
| CC[C@@]1(c2ccccc2)NC(=O)N(C)C1=O | 2.28% [at 35.3 µM] |
| CC(CN1CC(=O)NC(=O)C1)N1CC(=O)NC(=O)C1 (stereo not given) | 17.4% |
| COC(=O)c1ccc(NC(C)=O)cc1OC | -1.88% [at 35.3 µM] |
| CC12CCCC=C1C(=O)OC2=O (stereo not given) | 4.23% |
| COC(C)(C)CC(C)=O | -1% |
| O=C(c1ccccc1)c1cccc(O)c1 | -0.284% |
| Cc1cccc(N)n1 | 0.0737% |
| C=CC(C)(CCC=C(C)C)OC(=O)C(C)C (stereo not given) | 1.15% |
| C=COCCCCO | 2.53% |
| CC(=O)SCC(CC(=O)c1ccc(C)cc1)C(=O)O (stereo not given) | 0.844% [at 35.3 µM] |
| CNC(C)=O | 1.4% |
| CN1CCN(C(=O)C2CCCCC2)CC1 | 4.85% [at 35.3 µM] |
| CCN(CC)CC | -6.66% |
| Cc1ccc(NC(N)=O)cc1 | -0.183% |
| O=P(O)(O)C(O)(Cc1cccnc1)P(=O)(O)O | -1.99% [at 35.3 µM] |
| CCCCN(CCCC)CCCCCCN(CCCC)CCCC | 1.52% |

| Structure (SMILES) | activation |
| --- | --- |
| CCCCCCCCS(=O)(=O)O | 0.613% |
| C[C@@H]1CC[C@@]2(OC1)O[C@H]1C[C@H]3[C@@H]4CC[C@H]5C[C@@H](O)CC[C@]5(C)[C@H]4CC(=O)[C@]3(C)[C@H]1[C@@H]2C | -4.07% [at 6.97 µM] |
| COc1ccc2cc(CCC(C)=O)ccc2c1 | 0.811% [at 35.3 µM] |
| CC(=O)OC1CCC(C(C)(C)C)CC1 (stereo not given) | 1.72% |
| N=C(N)N | 0.831% [at 35.3 µM] |
| C=CC(=O)OCCOCCOCC | -1.64% |
| CCCOc1ccc(C(=O)OCCN(CC)CC)cc1N | 1.33% [at 35.3 µM] |
| COC(=O)/C=C(\C)CCC=C(C)C | -0.393% |
| OCCC(F)(F)C(F)(F)C(F)(F)C(F)(F)C(F)(F)C(F)(F)F | 1.19% |
| COc1cc(OC)cc(OC)c1 | 1.94% [at 35.3 µM] |
| CC(C)OCCO | -1.01% |
| CCCC[O][Al]([O]CCCC)[O]CCCC | 1.07% |
| Cc1cc(N)no1 | 1.23% |
| O=Cc1ccc(C(=O)O)cc1 | 4.58% |
| CCc1ccc(CC)cc1 | 0.223% |
| CCOc1ccccc1OCCN[C@H](C)Cc1ccc(OC)c(S(N)(=O)=O)c1 | -2.09% [at 35.3 µM] |
| CCCCCCCCCCCCCCCCN(C)C | 0.329% [at 6.97 µM] |
| COc1cc(C(=O)NC2CCCNC2)cc(OC)c1OC (stereo not given) | 0.165% [at 35.3 µM] |
| CCCCN1C(=O)c2ccccc2C1=O | -0.725% |
| N[C@H]1C(O)O[C@H](CO)[C@@H](O)[C@@H]1O (stereo not given in full) | 1.2% [at 35.3 µM] |
